Results on 26 compounds are retold here after PubChem BioAssay AID1851 (National Center for Advancing Translational Sciences (NCATS), 2009).

The campaign covered roughly 16,000 compounds. About 5,100 (32%) were called active. Not shown: some 25% with an inconclusive outcome. Some of the results follow. Unmarked numbers belong to inactive results. The call rests on the fitted dose curve; in most records, active means well fitted curve in the direction sought with a large enough effect; inconclusive means small, poorly fitted or top-dose-only effect, or effect the other way; inactive means no such curve, though single readings can be large or run the other way.
On the % scale 0 is the no-effect control and ±100 the full control effect.

Cytochrome P450 3A4 (Homo sapiens), sequence (P08684 whole entry, looked up): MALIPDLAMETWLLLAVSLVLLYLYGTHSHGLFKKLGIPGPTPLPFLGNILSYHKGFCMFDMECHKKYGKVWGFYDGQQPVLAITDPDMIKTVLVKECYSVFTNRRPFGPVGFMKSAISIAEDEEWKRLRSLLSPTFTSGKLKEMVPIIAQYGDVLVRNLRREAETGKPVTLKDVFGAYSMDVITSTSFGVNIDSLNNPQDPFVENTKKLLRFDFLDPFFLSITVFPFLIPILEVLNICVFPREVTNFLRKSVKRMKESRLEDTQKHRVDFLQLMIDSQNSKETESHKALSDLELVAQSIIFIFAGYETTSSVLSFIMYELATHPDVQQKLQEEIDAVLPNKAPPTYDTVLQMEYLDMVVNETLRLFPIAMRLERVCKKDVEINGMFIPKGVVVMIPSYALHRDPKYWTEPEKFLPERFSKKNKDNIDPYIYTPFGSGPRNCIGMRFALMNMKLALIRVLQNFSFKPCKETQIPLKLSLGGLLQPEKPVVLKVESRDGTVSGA

This assay concerns the target Cytochrome P450 3A4 (Homo sapiens) (UniProt P08684). The experiment in a line: Cytochrome panel assay with activity outcomes. Particulars: recombinant CYP, pro-luciferin dealkylation, luminescence, p450-cyp3a4; series mostly up to 57.1 µM; activity, negative = inhibition: at the top concentration.
In the case of `COc1ccc(Cl)cc1N=Nc1ncc[nH]1`, the AC50 is 10 µM (active).
The same measure, in the same setting: the same measure for `CCCCNC(=O)C1C2C=CC3(CN(Cc4ccccc4Cl)C(=O)C13)O2` (stereo unspecified): 3.98 µM (active).
As to `O=c1c(-c2ccccc2)nc2cncnc2n1Cc1ccccc1Cl`, the “activity, negative = inhibition” value was -26.7%.
As for `COc1ccc(C(=O)NC(=S)NC(C)C)cc1Br`, the “activity, negative = inhibition” value was -28.4%.
Still for that read-out and setting: as for `CCCS(=O)(=O)N1CCCC(C(=O)N2CCN(C(=O)OCC)CC2)C1` (stereo unspecified), the figure is 22.2%; as for `Cc1ccc(S(=O)(=O)N[C@H](CN)C(=O)O)cc1`, -20.1% [at 11.4 µM]; as for `Cc1sc(NC(=O)C2CCCCC2C(=O)O)c(C(N)=O)c1C` (stereo unspecified), 14.4% [at 2.29 µM].
Still for that read-out and setting: as for `CCc1nnc(NC(=O)C2CCN(C(=O)NC3CCCCC3)CC2)s1`, the figure is -25.1%.
Regarding `COc1ccc2[nH]cc(CCNc3cc(-c4ccc(C(=O)N(C)C)cc4)ncn3)c2c1`, the AC50 was 6.31 µM (active).
On to `Cc1ccc(C)n1CCN1CCN(CC(=O)Nc2cc(C(F)(F)F)ccc2Cl)CC1`, for which the AC50 is 25.1 µM (active).
Same read-out and setting: as for `COc1ccccc1-c1cc(-n2ccnc2)ncn1`, the figure is 0.316 µM (active).
For the compound `COc1ccc2nc(C)cc(SCC(=O)NNC(=O)COc3ccccc3)c2c1`, the AC50 was 2.82 µM (active).
Take `COC(=O)c1cc(=O)[nH]c(=O)[nH]1`: the activity, negative = inhibition was 0.116% [at 11.4 µM].
The same measure, in the same setting: the same measure for `O=c1c(-c2cc(F)cc(F)c2)nc2cncnc2n1-c1ccccc1`: -35.4%; for `CC(=O)NC(NC(C)=O)c1ccc(Br)cc1`: 8.11%.
Consider `Clc1ccc2c(NC3CCC(N4CCCCC4)CC3)ccnc2c1` (stereo unspecified), for which the activity, negative = inhibition was -1.29% [at 11.4 µM].
With `CCOCCCN1C(=O)CN(C2CCCCC2)C(=O)C1c1ccc(OCC)c(OC)c1` (stereo unspecified), the AC50 is 12.6 µM (active).
In the case of `COc1ccc2nc(N3C(=O)CC(Cc4ccc(Cl)cc4)C3=O)sc2c1` (stereo unspecified), the “activity, negative = inhibition” value is 20.7%.
Still for that read-out and setting: the same measure for `O=C(Cn1c(C(F)(F)F)nc2ccccc21)c1ccccc1`: -8.98%.
As to `CN1CCCC2(CCN(C(=O)c3cccn3C)CC2)C1`, the AC50 result was “inactive”.
As to `NC(=S)Nc1ccc(Oc2ccc(NC(N)=S)cc2)cc1`, the AC50 was 4.47 µM (active).
In the case of `O=C(COc1ccc(Cl)cc1Cl)N/N=C/CCc1ccccc1`, the concentration at half-maximal activity (AC50) was 11.2 µM (active).
Consider `C[C@@]12CC(=O)[C@@H]3[C@@H](CCC4=CC(=O)CC[C@]43C)[C@@H]1CC=C2CC(=O)O`, for which the activity, negative = inhibition was -10.5% [at 11.4 µM].
Same read-out and setting: as for `O=C(CSc1ccc(Cl)cc1)Nc1cccc(NC(=O)c2ccco2)c1`, the figure is -17.5% [at 11.4 µM]; as for `OCCN(Cc1ccccc1)Cc1cccc(Cl)c1Cl`, 9.74% [at 11.4 µM].
Take `O=C(Nc1cccc(NC(=O)c2ccccc2[N+](=O)[O-])n1)c1ccccc1[N+](=O)[O-]`: the AC50 was 10 µM (active).
